{
  "source": "PubChem BioAssay (NCATS)",
  "key": {"CRL-7250": {"system": "CRL-7250", "assay": "Cytotoxic Profiling of Annotated Libraries Using Quantitative High-Throughput Screening (AID 1296008); also: nearly all actives have a fitted effect of over 60% in size", "conditions": "Five cell lines viability, CellTiter-Glo ATP luminescence, 48-72 h; max response: hits give low values", "outline": "(§1)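 Cytotoxicity was measured as CellTiter-Glo ATP luminescence, read after 10 min at room temperature. Compound treatment of the cells lasted 48 or 72 hr at 37 degrees Celsius in a qHTS format.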"}, "HEK293": {"system": "HEK293", "assay": "Cytotoxic Profiling of Annotated Libraries Using Quantitative High-Throughput Screening (AID 1296008)", "conditions": "Five cell lines viability, CellTiter-Glo ATP luminescence, 48-72 h; max response: hits give low values", "outline": "as §1"}},
  "note": "Results filed as inconclusive are left out. Values without a mark were called inactive. Calls of active or inactive are those of the source. Calls follow the shape of the dose curve; as a rule, active = well fitted inhibition curve with a large enough effect; inconclusive = small, poorly fitted or top-dose-only effect; inactive = flat fitted curve, though single readings scatter. % is scaled to controls: 0 for no effect and ±100 for the full control effect; potency is read from the fitted curve at half-maximal effect.",
  "data": [
    {"smiles": "CC1(C)CC[C@]2(C(=O)O[C@@H]3O[C@H](CO)[C@@H](O)[C@H](O)[C@H]3O)CC[C@]3(C)C(=CCC4[C@@]5(C)CC[C@H](O[C@@H]6O[C@H](C(=O)O)[C@@H](O)[C@H](O[C@@H]7O[C@H](CO)[C@H](O)[C@H](O)[C@H]7O)[C@H]6O)C(C)(C)C5CC[C@]43C)C2C1", "note": "(some centres undefined)", "values": [
      {"measurement": "max response", "setting": "CRL-7250", "result": -0.842, "unit": "%"},
      {"measurement": "max response", "setting": "HEK293", "result": 1.5, "unit": "%"}
    ]},
    {"smiles": "CCCCNc1ncc2c(-c3ccc(CN4CCN(C)CC4)cc3)cn(C3CCC(O)CC3)c2n1", "note": "(centres undefined)", "values": [
      {"measurement": "Potency", "setting": "CRL-7250", "result": "5170 nM (active)"},
      {"measurement": "Potency", "setting": "HEK293", "result": "7310 nM (active)"}
    ]},
    {"smiles": "C=C1CCCC2(C)CC3(OC)OC(=O)C(C)=C3CC12", "note": "(centres undefined)", "values": [
      {"measurement": "max response", "setting": "CRL-7250", "result": 2.37, "unit": "%"},
      {"measurement": "max response", "setting": "HEK293", "result": 3.93, "unit": "%"}
    ]},
    {"smiles": "COc1cc2ncnc(Nc3cccc(O)c3)c2cc1OC", "values": [
      {"measurement": "outcome", "setting": "CRL-7250", "result": "inactive"},
      {"measurement": "max response", "setting": "HEK293", "result": -2.36, "unit": "%"}
    ]},
    {"smiles": "C=CC[C@]12C[C@@H](OC)C(=O)C(OC)=C1O[C@@H](c1cc(OC)c3c(c1)OCO3)[C@@H]2C", "values": [
      {"measurement": "max response", "setting": "CRL-7250", "result": 4.3, "unit": "%"},
      {"measurement": "max response", "setting": "HEK293", "result": -8.3, "unit": "%"}
    ]},
    {"smiles": "C[C@H]1CC[C@@]2(OC1)O[C@H]1CC3C4CC[C@H]5C[C@@H](O)[C@H](O)C[C@]5(C)C4=CC(=O)[C@]3(C)[C@H]1[C@@H]2C", "note": "(some centres undefined)", "values": [
      {"measurement": "max response", "setting": "CRL-7250", "result": -0.885, "unit": "%"},
      {"measurement": "max response", "setting": "HEK293", "result": -6.34, "unit": "%"}
    ]},
    {"smiles": "CCC(C(=O)O)c1ccc(N2Cc3ccccc3C2=O)cc1", "note": "(centres undefined)", "values": [
      {"measurement": "max response", "setting": "CRL-7250", "result": -5.22, "unit": "%"},
      {"measurement": "max response", "setting": "HEK293", "result": -2.44, "unit": "%"}
    ]},
    {"smiles": "CCCCc1nc2cc(/C=C/C(=O)NO)ccc2n1CCN(CC)CC", "values": [
      {"measurement": "Potency", "setting": "CRL-7250", "result": "5800 nM (active)"},
      {"measurement": "Potency", "setting": "HEK293", "result": "1840 nM (active)"}
    ]},
    {"smiles": "CC[C@H](C)[C@H](NC(=O)[C@H]([C@@H](C)CC)N(C)C(C)=O)C(=O)N[C@H](C(=O)N[C@@H](CC(C)C)C(=O)[C@@]1(C)CO1)[C@@H](C)O", "values": [
      {"measurement": "Potency", "setting": "CRL-7250", "result": "29.1 nM (active)"},
      {"measurement": "Potency", "setting": "HEK293", "result": "9.2 nM (active)"}
    ]},
    {"smiles": "CC(C)C(N)C(=O)OCCOCn1cnc2c(=O)[nH]c(N)nc21", "note": "(centres undefined)", "values": [
      {"measurement": "max response", "setting": "CRL-7250", "result": 2.37, "unit": "%"},
      {"measurement": "max response", "setting": "HEK293", "result": 1.16, "unit": "%"}
    ]},
    {"smiles": "CC1(C)CC[C@]2(CO[C@@H]3O[C@H](CO)[C@@H](O)[C@H](O)[C@H]3O)[C@@H](O)C[C@]3(C)C(=CCC4[C@@]5(C)CC[C@H](O[C@@H]6O[C@H](CO[C@@H]7O[C@H](CO[C@@H]8OC[C@@H](O)[C@H](O)[C@H]8O)[C@@H](O)[C@H](O)[C@H]7O)[C@@H](O)[C@H](O)[C@H]6O)C(C)(C)C5CC[C@]43C)[C@@H]2C1", "note": "(some centres undefined)", "values": [
      {"measurement": "max response", "setting": "CRL-7250", "result": -5.37, "unit": "%"},
      {"measurement": "max response", "setting": "HEK293", "result": -6.51, "unit": "%"}
    ]},
    {"smiles": "C/C1=C\\C[C@]2(C)C(=O)C(O)=C([C@H](C)CO)[C@H]2C/C=C(\\C)[C@@H](O)CC/C(C)=C/CC1", "values": [
      {"measurement": "max response", "setting": "CRL-7250", "result": 3.52, "unit": "%"},
      {"measurement": "max response", "setting": "HEK293", "result": 2.1, "unit": "%"}
    ]},
    {"smiles": "C/C=C1\\[C@H](OC2OC(COC3OC(CO)C(O)C(O)C3O)C(O)C(O)C2O)OC=C(C(=O)OC)[C@H]1CC(=O)OCCc1ccc(O)cc1", "note": "(some centres undefined)", "values": [
      {"measurement": "max response", "setting": "CRL-7250", "result": -3.04, "unit": "%"},
      {"measurement": "max response", "setting": "HEK293", "result": -70.9, "unit": "%"}
    ]},
    {"smiles": "CCC1=CC2CN(C1)Cc1c([nH]c3ccccc13)[C@@](C(=O)OC)(c1cc3c(cc1OC)N(C)[C@H]1[C@@](O)(C(=O)OC)[C@H](OC(C)=O)[C@]4(CC)C=CCN5CC[C@]31[C@@H]54)C2", "note": "(some centres undefined)", "values": [
      {"measurement": "Potency", "setting": "CRL-7250", "result": "126 nM (active)"},
      {"measurement": "Potency", "setting": "HEK293", "result": "100 nM (active)"}
    ]},
    {"smiles": "CCCC(=O)C1CCN(c2ncnc3c2CN(C(=O)c2ccc(-c4ccccc4)cc2)CC3)CC1", "values": [
      {"measurement": "max response", "setting": "CRL-7250", "result": -7.29, "unit": "%"},
      {"measurement": "Potency", "setting": "HEK293", "result": "18400 nM (active)"}
    ]},
    {"smiles": "OCC1OC(Oc2cc(O)cc(/C=C/c3ccc(O)cc3)c2)C(O)C(O)C1O", "note": "(centres undefined)", "values": [
      {"measurement": "max response", "setting": "CRL-7250", "result": -6.35, "unit": "%"},
      {"measurement": "max response", "setting": "HEK293", "result": 2.65, "unit": "%"}
    ]},
    {"smiles": "CC(C)(O)C1CCC(C)(C2CCC3(C)C4CCC5C(C)(C(=O)OC6OC(CO)C(O)C(O)C6O)C(O)CC(O)C56CC46CCC23C)O1", "note": "(centres undefined)", "values": [
      {"measurement": "outcome", "setting": "CRL-7250", "result": "inactive"},
      {"measurement": "max response", "setting": "HEK293", "result": 0.689, "unit": "%"}
    ]},
    {"smiles": "CC(C)=CCC[C@](C)(O)[C@H]1CC[C@]2(C)[C@@H]1[C@H](O)CC1[C@@]3(C)CC[C@H](O)C(C)(C)[C@@H]3[C@@H](O[C@@H]3O[C@H](CO)[C@@H](O)[C@H](O)[C@H]3O[C@@H]3O[C@H](CO)[C@@H](O)[C@H](O)[C@H]3O)C[C@]12C", "note": "(some centres undefined)", "values": [
      {"measurement": "max response", "setting": "CRL-7250", "result": -7.72, "unit": "%"},
      {"measurement": "max response", "setting": "HEK293", "result": -11.9, "unit": "%"}
    ]},
    {"smiles": "CC1(C)CC2C=C(C(=O)O)C3COC(=O)C(O)(CO)C23C1", "note": "(centres undefined)", "values": [
      {"measurement": "max response", "setting": "CRL-7250", "result": -19.1, "unit": "%"},
      {"measurement": "max response", "setting": "HEK293", "result": 4.03, "unit": "%"}
    ]},
    {"smiles": "CCN(Cc1cccnc1)C(=O)CN(c1ccc(OC)nc1)S(=O)(=O)c1ccccc1C", "values": [
      {"measurement": "max response", "setting": "CRL-7250", "result": -4.21, "unit": "%"},
      {"measurement": "outcome", "setting": "HEK293", "result": "inactive"}
    ]},
    {"smiles": "COC(=O)c1ccnc(-c2cc(C(=O)NCCc3ccccc3)ccn2)c1", "values": [
      {"measurement": "max response", "setting": "CRL-7250", "result": -12.7, "unit": "%"},
      {"measurement": "max response", "setting": "HEK293", "result": -3.61, "unit": "%"}
    ]},
    {"smiles": "COC(=O)C(C)C1CCC2(C)C(=O)C=CC(C)(O)C2C1O", "note": "(centres undefined)", "values": [
      {"measurement": "outcome", "setting": "CRL-7250", "result": "inactive"},
      {"measurement": "max response", "setting": "HEK293", "result": -6.36, "unit": "%"}
    ]}
  ]
}
